Experimental data from ChEMBL document CHEMBL1961873, “Compounds: GSK PKIS; Assays: Nanosyn kinase panel” (2012).

Experiments:
[1] = molecular target: Casein kinase I isoform gamma-2 (Homo sapiens) (UniProt P78368); settings: at 1 µM
[2] = molecular target: Casein kinase I isoform gamma-3 (Homo sapiens) (UniProt Q9Y6M4); settings: at 0.1 µM
[3] = molecular target: Casein kinase I isoform gamma-3 (Homo sapiens) (UniProt Q9Y6M4); settings: at 1 µM
[4] = molecular target: Cyclin-dependent kinase 1 (Homo sapiens) (UniProt P06493); settings: at 0.1 µM
[5] = molecular target: Cyclin-dependent kinase 1 (Homo sapiens) (UniProt P06493); settings: at 1 µM
[6] = molecular target: Cyclin-dependent kinase 2 (Homo sapiens) (UniProt P24941); settings: at 0.1 µM
[7] = molecular target: Cyclin-dependent kinase 2 (Homo sapiens) (UniProt P24941); settings: at 1 µM
[8] = molecular target: Cyclin-dependent kinase 2 (Homo sapiens) (UniProt P24941); settings: at 0.1 µM; remark: listed apart in the source
[9] = molecular target: Cyclin-dependent kinase 2 (Homo sapiens) (UniProt P24941); settings: at 1 µM; remark: listed apart in the source
[10] = molecular target: T1, CDK3/Cyclin E (Homo sapiens) (UniProt P24864+Q00526); settings: at 0.1 µM
[11] = molecular target: T1, CDK3/Cyclin E (Homo sapiens); settings: at 1 µM
[12] = molecular target: Cyclin-dependent kinase 4 (Homo sapiens) (UniProt P11802); settings: at 0.1 µM
[13] = molecular target: Cyclin-dependent kinase 4 (Homo sapiens) (UniProt P11802); settings: at 1 µM
[14] = molecular target: Cyclin-dependent kinase 5 (Homo sapiens) (UniProt Q00535); settings: at 0.1 µM
[15] = molecular target: Cyclin-dependent kinase 5 (Homo sapiens) (UniProt Q00535); settings: at 1 µM
[16] = molecular target: Cyclin-dependent kinase 6 (Homo sapiens) (UniProt Q00534); settings: at 0.1 µM
[17] = molecular target: Cyclin-dependent kinase 6 (Homo sapiens) (UniProt Q00534); settings: at 1 µM
[18] = molecular target: Dual specificity protein kinase CLK2 (Homo sapiens) (UniProt P49760); settings: at 0.1 µM
[19] = molecular target: Dual specificity protein kinase CLK2 (Homo sapiens) (UniProt P49760); settings: at 1 µM
[20] = molecular target: Dual specificity protein kinase CLK3 (Homo sapiens) (UniProt P49761); settings: at 0.1 µM
Dual specificity protein kinase CLK3 (Homo sapiens), sequence (P49761 whole entry, looked up): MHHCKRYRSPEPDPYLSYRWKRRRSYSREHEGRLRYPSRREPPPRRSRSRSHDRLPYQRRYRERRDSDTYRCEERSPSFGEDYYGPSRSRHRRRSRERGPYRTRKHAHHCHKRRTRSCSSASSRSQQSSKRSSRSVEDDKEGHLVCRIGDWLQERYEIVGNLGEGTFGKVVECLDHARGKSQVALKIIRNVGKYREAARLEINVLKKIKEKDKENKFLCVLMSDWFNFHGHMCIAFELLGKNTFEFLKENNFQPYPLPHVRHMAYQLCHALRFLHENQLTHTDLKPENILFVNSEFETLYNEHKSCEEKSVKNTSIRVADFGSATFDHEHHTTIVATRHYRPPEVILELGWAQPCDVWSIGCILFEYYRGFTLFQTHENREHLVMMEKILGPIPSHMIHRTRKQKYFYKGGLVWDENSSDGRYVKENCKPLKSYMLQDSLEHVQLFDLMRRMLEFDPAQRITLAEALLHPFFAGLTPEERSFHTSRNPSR

Cyclin-dependent kinase 4 (Homo sapiens), sequence (P11802 whole entry): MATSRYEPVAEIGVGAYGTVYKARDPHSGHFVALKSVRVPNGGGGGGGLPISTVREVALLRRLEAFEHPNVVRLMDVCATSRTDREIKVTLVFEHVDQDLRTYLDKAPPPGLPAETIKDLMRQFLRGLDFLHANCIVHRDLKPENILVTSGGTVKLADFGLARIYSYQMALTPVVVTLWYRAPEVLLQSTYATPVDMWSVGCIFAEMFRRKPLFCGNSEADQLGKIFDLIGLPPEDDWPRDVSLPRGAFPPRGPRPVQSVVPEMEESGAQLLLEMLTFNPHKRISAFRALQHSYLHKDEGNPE
Cyclin-dependent kinase 5 (Homo sapiens), sequence (Q00535 whole entry, looked up): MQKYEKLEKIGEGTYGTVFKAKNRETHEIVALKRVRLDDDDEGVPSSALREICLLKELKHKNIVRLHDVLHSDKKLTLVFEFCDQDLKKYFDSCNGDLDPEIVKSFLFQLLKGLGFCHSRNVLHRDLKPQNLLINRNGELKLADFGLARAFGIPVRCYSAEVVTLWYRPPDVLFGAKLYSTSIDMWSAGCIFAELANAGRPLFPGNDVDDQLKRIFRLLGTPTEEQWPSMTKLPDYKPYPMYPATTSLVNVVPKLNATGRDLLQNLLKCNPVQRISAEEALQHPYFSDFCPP
Dual specificity protein kinase CLK2 (Homo sapiens), sequence (P49760 whole entry, looked up): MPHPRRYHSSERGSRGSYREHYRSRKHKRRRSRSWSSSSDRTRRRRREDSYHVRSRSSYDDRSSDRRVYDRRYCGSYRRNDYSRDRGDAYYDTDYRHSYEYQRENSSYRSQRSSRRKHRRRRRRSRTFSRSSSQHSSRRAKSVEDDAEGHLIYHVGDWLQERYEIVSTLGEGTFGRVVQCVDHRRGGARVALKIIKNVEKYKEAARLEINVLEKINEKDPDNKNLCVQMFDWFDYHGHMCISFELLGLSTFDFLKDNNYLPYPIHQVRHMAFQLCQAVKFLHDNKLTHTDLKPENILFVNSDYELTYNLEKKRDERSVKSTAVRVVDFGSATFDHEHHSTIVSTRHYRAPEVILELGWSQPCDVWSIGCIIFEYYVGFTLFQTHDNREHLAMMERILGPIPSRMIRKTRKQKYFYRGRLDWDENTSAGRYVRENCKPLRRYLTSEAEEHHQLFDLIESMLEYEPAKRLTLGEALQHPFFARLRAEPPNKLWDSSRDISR
T1 sequence (P24864 whole entry, looked up): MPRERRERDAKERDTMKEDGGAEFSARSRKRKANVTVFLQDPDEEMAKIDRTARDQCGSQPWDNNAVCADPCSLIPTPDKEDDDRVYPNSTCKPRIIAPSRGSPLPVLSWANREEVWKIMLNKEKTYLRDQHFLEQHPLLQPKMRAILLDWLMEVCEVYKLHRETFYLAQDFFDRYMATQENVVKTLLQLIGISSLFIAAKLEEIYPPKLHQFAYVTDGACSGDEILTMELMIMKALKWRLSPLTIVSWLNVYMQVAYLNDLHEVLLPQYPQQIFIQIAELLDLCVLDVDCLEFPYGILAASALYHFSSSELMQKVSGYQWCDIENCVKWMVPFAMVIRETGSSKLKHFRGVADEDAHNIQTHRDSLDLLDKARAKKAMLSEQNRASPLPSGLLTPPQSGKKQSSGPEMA
T1 sequence (Q00526 whole entry, looked up): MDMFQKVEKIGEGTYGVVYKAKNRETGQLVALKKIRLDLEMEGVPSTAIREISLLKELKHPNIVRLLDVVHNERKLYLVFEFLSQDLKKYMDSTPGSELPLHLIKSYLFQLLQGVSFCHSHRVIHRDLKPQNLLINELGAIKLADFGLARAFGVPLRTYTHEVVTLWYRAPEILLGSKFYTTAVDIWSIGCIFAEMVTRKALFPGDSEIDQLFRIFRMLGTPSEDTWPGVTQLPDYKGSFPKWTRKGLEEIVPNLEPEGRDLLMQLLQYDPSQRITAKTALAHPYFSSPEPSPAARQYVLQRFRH
Casein kinase I isoform gamma-3 (Homo sapiens), sequence (Q9Y6M4 whole entry, looked up, canonical isoform): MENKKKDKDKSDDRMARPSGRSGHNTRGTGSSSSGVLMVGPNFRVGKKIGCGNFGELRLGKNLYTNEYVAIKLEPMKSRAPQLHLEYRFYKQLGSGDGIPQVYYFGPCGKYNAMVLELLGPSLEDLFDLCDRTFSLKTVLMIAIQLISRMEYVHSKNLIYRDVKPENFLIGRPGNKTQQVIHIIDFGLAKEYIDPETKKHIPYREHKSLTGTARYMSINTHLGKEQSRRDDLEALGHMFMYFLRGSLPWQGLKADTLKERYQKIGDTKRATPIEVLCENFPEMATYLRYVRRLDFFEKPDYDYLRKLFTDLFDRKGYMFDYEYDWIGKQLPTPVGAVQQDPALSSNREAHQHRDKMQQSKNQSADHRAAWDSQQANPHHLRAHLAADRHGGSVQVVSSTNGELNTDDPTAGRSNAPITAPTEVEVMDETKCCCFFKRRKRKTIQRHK
Cyclin-dependent kinase 1 (Homo sapiens), sequence (P06493 whole entry, looked up): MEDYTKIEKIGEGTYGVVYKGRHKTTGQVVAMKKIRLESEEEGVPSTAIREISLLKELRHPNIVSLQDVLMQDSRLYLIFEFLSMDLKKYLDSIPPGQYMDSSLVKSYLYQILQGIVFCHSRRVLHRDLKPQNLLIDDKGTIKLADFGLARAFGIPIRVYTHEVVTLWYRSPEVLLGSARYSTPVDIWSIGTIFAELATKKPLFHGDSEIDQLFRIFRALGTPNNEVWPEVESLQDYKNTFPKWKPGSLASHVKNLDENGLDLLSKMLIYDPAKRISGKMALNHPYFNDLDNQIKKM
Cyclin-dependent kinase 6 (Homo sapiens), sequence (Q00534 whole entry): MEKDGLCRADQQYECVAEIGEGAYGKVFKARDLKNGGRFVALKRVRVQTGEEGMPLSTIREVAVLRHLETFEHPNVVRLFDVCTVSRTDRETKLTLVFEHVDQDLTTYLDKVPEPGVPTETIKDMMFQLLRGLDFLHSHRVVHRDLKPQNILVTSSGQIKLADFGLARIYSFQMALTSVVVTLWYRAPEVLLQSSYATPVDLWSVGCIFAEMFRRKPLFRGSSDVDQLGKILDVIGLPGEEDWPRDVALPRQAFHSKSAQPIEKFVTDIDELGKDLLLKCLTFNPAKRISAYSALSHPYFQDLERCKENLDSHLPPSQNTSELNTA
Casein kinase I isoform gamma-2 (Homo sapiens), sequence (P78368 whole entry, looked up, canonical isoform): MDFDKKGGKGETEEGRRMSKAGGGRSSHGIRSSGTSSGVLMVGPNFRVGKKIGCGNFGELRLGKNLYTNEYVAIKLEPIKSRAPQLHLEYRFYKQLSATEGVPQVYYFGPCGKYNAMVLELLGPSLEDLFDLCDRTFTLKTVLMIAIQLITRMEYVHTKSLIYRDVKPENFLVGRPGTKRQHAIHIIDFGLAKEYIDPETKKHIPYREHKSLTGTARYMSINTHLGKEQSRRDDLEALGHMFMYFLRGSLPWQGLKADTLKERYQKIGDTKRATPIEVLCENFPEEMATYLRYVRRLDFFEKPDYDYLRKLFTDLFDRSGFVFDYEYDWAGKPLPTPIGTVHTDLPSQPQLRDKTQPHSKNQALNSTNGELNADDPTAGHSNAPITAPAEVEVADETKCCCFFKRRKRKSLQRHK

Structure (SMILES) | inhibition [1] [%] | inhibition [2] [%] | inhibition [3] [%] | inhibition [4] [%] | inhibition [5] [%] | inhibition [6] [%] | inhibition [7] [%] | inhibition [8] [%] | inhibition [9] [%] | inhibition [10] [%] | inhibition [11] [%] | inhibition [12] [%] | inhibition [13] [%] | inhibition [14] [%] | inhibition [15] [%] | inhibition [16] [%] | inhibition [17] [%] | inhibition [18] [%] | inhibition [19] [%] | inhibition [20] [%]
O=S(=O)(CCNCc1ccc(-c2ccc3ncnc(Nc4ccc(OCc5cccc(F)c5)c(Cl)c4)c3c2)o1)c1ccccc1 | 5.75 | 4.59 | 5.14 | 0.29 | 1.65 | 2.32 | 2.63 | 3.6 | 5.45 | 0.01 | -1.98 | 4.84 | 5.57 | 0.05 | 1.21 | 0.74 | 2.65 | 0.01 | 1.31 | 0.95
CNC(=O)c1cncc(/C=C/c2ccccc2Cl)c1 | -0.77 | 0.25 | -0.89 | 0.47 | 3.2 | 0.6 | -0.73 | -0.47 | 0.52 | 0.31 | -0.07 | -1.43 | -0.33 | 0.19 | 2 | 2.81 | -1.1 | -0.38 | 0.35 | -0.85
CNC(=O)c1cc(-c2ccc(F)cc2)cc(-c2ccc(S(=O)(=O)N3CCCC3)cc2)c1N | 2.38 | 3.27 | 0.61 | -0.56 | 1.19 | 1 | 1.91 | 2.41 | 3.39 | -1.31 | -2.51 | 1.65 | 2.17 | 0.12 | 1.55 | -2.1 | -3.59 | 1.77 | 2.42 | 0.69
CCn1c(-c2nonc2N)nc2cnc(Oc3cccc(NC(=O)c4ccc(N(C)C)cc4)c3)cc21 | 1.09 | 0.95 | 0.52 | 0.43 | 0.67 | 1.74 | 8.52 | 1.65 | 2.7 | -1.33 | -1.3 | 1.81 | 1.34 | 0.66 | 1.93 | -1.64 | 1.62 | -0.04 | 1.15 | 0.38
CN1CCC(n2cnc(-c3ccc(F)cc3)c2-c2ccnc(N)n2)CC1 | 4.69 | 0.53 | 10.3 | 0.23 | 2 | 0.76 | 1.07 | 1.45 | 2.89 | 1.57 | -0.17 | 0.29 | 1.34 | 0.36 | 1.02 | 1.87 | 0.65 | 2.8 | 13.8 | 0.99
NS(=O)(=O)c1ccc(Nc2ncc(-c3ccccc3)o2)cc1 | 4.34 | 3.53 | 3.96 | 19.7 | 66.2 | 48.2 | 109 | 56.2 | 86.8 | 44.6 | 77.2 | 9.25 | 26.5 | 23.8 | 70.3 | 13.1 | 48.6 | 1.81 | 1.67 | 2.28
COc1cc(Nc2nccc(Nc3ccc4c(C)n[nH]c4c3)n2)cc(OC)c1OC | 9.2 | 0.39 | -0.68 | 0.71 | 3.05 | 0.73 | 3.22 | 2.32 | 6.07 | 1.75 | 4.99 | 2.86 | 3.18 | 1.21 | 2.36 | 1.52 | 3.31 | 1.62 | 2.36 | 0.25
CN1CCC(n2cnc(-c3ccc(F)cc3)c2-c2ccnc(Nc3ccccc3)n2)CC1 | 35.2 | 12.4 | 61.7 | 0.37 | 2.52 | 0.89 | -0.3 | 1.14 | 2.14 | 2.38 | -2.19 | 1.36 | 2.55 | 0.25 | 1 | 3.89 | 0.2 | 1.64 | 1.56 | 0.75
CCN1CCC(CC(=O)Nc2n[nH]c3nnc(-c4cccc(F)c4F)cc23)CC1 | -0.19 | -0.19 | 1.47 | 1.67 | 8.73 | 2.71 | 13.8 | 1.12 | 7.61 | 0.16 | 2.37 | 5.41 | 32.5 | 1.05 | 7.07 | -1.17 | 17.4 | 5.35 | 29.9 | -0.51
Nc1nc(-c2ccc(F)cc2)c(-c2ccc3ncccc3n2)s1 | 8.8 | 4.7 | 16.9 | 3.94 | 8.07 | 3.61 | 0.25 | 6.09 | 10.7 | 3.73 | 1.75 | 6.95 | 9.34 | 4.02 | 7.28 | 4.34 | 7.53 | 2.98 | 8.8 | 3.31
Clc1ccc(-c2nn3ncccc3c2-c2ccnc(Nc3ccccc3)n2)cc1 | 1.83 | 1.6 | 4.02 | 0.56 | 1.32 | 1.43 | 3.91 | 1.3 | 2.48 | 1.03 | -0.36 | 1.45 | 2.58 | 0.66 | 1.41 | 1.16 | 4.53 | -0.96 | 1.58 | 1.63
CC(=O)NCc1cccc(C#Cc2cncnc2Nc2ccc(OCc3cccc(F)c3)c(Cl)c2)c1 | 0.99 | -1.04 | -0.37 | 0.28 | 2.88 | 1.01 | -3.16 | 1.24 | 3.29 | 1.84 | -1.44 | 1.51 | 5.22 | 1.7 | 5.29 | -2.35 | 5.05 | 1 | -0.78 | 0.32
Nc1nc(-c2cccc(Cl)c2)c(-c2ccc3ncccc3n2)s1 | 13.7 | 6.72 | 24.7 | 0.61 | 2.18 | 1.23 | 0.95 | 3.69 | 4.47 | 2.24 | -3.18 | 1.67 | 1.92 | 0.34 | 0.13 | -7.38 | -2.65 | 2.6 | 9.25 | 2.15
